Compound activity as filed in PubChem.
IMPase inh: cell-permeable inhibitors of inositol monophosphatase (IMPase); P97697; CHO-M1 cells, IP1 accumulation, HTRF TR-FRET ratio; inhibition (IP1 accumulation), % at 46.1 µM; 120,000 tested, under 10 active; AID 901; active = well fitted curve in the direction sought with a large enough effect in the signal ratio, not every such curve was filed as active; inconclusive = small, poorly fitted or top-dose-only effect, or a change in a side signal; inactive = no such curve, though single readings can be large or run the other way; the % refers to the signal ratio;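 also: cells stimulated with carbachol in lithium chloride buffer; plate controls were DMSO basal wells for no effect and reference inhibitor wells for full effect; higher means more IMPase inhibition seen as more IP1 and lower FRET ratio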
Target sequence (P97697 whole entry, looked up): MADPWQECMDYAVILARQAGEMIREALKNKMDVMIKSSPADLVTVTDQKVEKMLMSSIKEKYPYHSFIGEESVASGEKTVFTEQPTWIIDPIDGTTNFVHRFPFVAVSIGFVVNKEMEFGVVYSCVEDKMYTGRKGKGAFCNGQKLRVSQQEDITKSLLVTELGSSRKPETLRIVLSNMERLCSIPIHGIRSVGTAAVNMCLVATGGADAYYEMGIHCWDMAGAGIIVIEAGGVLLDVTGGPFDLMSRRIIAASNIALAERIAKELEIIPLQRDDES
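Carbachol-driven Gq signalling in CHO-M1 cells (2000/well) generates IP1. Compounds that block IMPase raise IP1 and so reduce the FRET signal from Eu-anti-IP1 and d2-IP1 after a 10 min room-temperature lysis.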
IMPase Li cell: cell-permeable IMPase inhibitors with lithium potentiation; actives 0.35% (n = 210,000); Potency, µM (titrated, usually from 59.4 µM), for inactives: at the top dose activity, negative = IMPase inhibition, hits mostly inhibitors; CHO-M1 cells, IP1 TR-FRET (IP-One), carbachol + lithium; active = well fitted inhibition curve with a large enough effect; inconclusive = small, poorly fitted or top-dose-only effect; inactive = no such curve, though single readings can be large or run the other way;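 also: IP1 builds up when IMPase is blocked and the TR-FRET signal falls; potency is read from the fitted curve at half-maximal effect; plate controls were basal vehicle for no effect and high inhibitor control for full effect; nearly all actives have a fitted effect of over 50% in size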
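CHO-M1, 2000 cells/well, 16–30 h culture; cpd + low Li+, 30 min 37C; lysis with d2-IP1/Eu-anti-IP1 Ab, 10 min RT; TR-FRET 665/620 ratio and 620 channel; AC50 via Hill.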
Starred values were filed as active, the others as inactive; u = inconclusive; x = no result given; [ ] = dose if it differs, or a comment. Hits are enriched below; roughly 0.36% of the tested compounds scored in any of these assays.

SMILES	IMPase inh	IMPase Li cell
CCCCC(C)(O)C/C=C/[C@H]1[C@H](O)CC(=O)[C@@H]1CCCCCCC(=O)O (some centres undefined)	x	-7%
COc1ccccc1-c1n[nH]c(=S)n1-c1ccccc1	u	2µM*
O=C(O)CCC/C=C\C[C@@H]1C(/C=C/[C@@H](O)COc2cccc(C(F)(F)F)c2)[C@@H](O)C[C@@H]1O (some centres undefined)	x	5%
Cc1csc(NC(=O)c2cc3c(s2)-c2ccccc2OC3)n1	-5	1%
CCOc1ccc(/C(O)=C2/C(=O)C(=O)N(CCOCCO)C2c2ccccc2)cc1 (centres undefined)	u	11µM*
COC(=O)c1cc2ccccn2c2c(C(=O)OC)c(C(=O)OC)cc1-2	23	13%[38.3 µM]
O=c1c2[nH]c3ccccc3c2ncn1CCCn1ccnc1	-4	15%[38.3 µM]
O=C(c1cccc(F)c1)N1CCC2(CCCN(C(c3ccccc3)c3ccccc3)C2)CC1	x	24%
COC(=O)c1cc(=O)nc2sccn12	2	-8%[38.3 µM]
O=C(C1=C(O)C(=O)N(CCCN2CCOCC2)C1c1ccccn1)c1cc2ccccc2o1 (centres undefined)	u	11µM*
O=C(COC(=O)c1cc(-c2cccs2)nc2ccccc12)NCc1ccco1	-14	7.9µM*
CC(C)C[C@H](N)C(=O)N[C@H](C(=O)N[C@H](C(=O)N[C@@H](Cc1ccc(O)cc1)C(=O)N1CCC[C@H]1C(=O)N[C@@H](Cc1c[nH]c2ccccc12)C(=O)N[C@H](C(=O)N[C@@H](CCC(N)=O)C(=O)N[C@@H](CCCN=C(N)N)C(=O)O)[C@@H](C)O)C(C)C)C(C)C	x	-5%
Cc1ccc(CNC(=O)CC2Nc3c4ccccc4nc(=S)n3C2=O)cc1 (centres undefined)	x	5.6µM*
N#Cc1c(-c2ccccc2)nc(-c2ccncc2)[nH]c1=O	x	-14%
Cc1cccc2cc(C#N)c(SCC(=O)NCc3cccs3)nc12	x	7.9µM*
O=C(OC1Cc2c(O)cc(O)cc2OC1c1cc(O)c(O)c(O)c1-c1c(C2Oc3cc(O)cc(O)c3CC2O)cc(O)c(O)c1O)c1cc(O)c(O)c(O)c1 (centres undefined)	x	3%
Cc1nnc(SCC2=C(C(=O)O)N3C(=O)[C@@H](NC(=O)Cn4cnnn4)[C@@H]3SC2)s1	0[20.6 µM]	-2%
COc1ccccc1-c1cc(C(=O)Nc2ccc(F)cc2F)no1	u	8.9µM*
Cc1ccc(C)c(OCC(=O)Nc2ccc3c(c2)OCO3)c1	-9	6%
COCCn1c(=N)c(C(=O)NCC2CCCO2)cc2c(=O)n3ccccc3nc21 (centres undefined)	-8	x
CC(C)Nc1ncnc2ccc(Br)cc12	x	-10%
CC1(C)Cc2ccccc2-c2c1c(=O)n(Cc1ccccc1)c1nnnn21	-16	5%
COc1ccc(-c2nc3cnc(OC)nc3n(CCC#N)c2=O)cc1	x	-11%
O=C(C1=C(O)C(=O)N(CCCN2CCOCC2)C1c1ccccn1)c1cccs1 (centres undefined)	5	24%[38.3 µM]
Cc1ccc(-c2cc(-c3n[nH]c(=S)o3)c3ccccc3n2)cc1	x	3%
SMILES	IMPase inh	IMPase Li cell
COc1ccccc1-c1n[nH]c(=S)n1N	x	-17%
CCOc1cccc(C2C(C(=O)c3ccc(C)o3)=C(O)C(=O)N2Cc2ccncc2)c1 (centres undefined)	u	10µM*
CN(C)CCNC(=O)c1cc2c(s1)-c1ccccc1OC2	-19	8.9µM*
Cc1nc(C)c(C(=O)C2=C(O)C(=O)N(CCN(C)C)C2c2ccccc2)s1 (centres undefined)	-16	16%[38.3 µM]
O=C1CC(c2ccco2)Cc2c1cnn2-c1nc2ccccc2s1 (centres undefined)	x	13µM*
COc1cccc([C@@H]2Oc3ccc(OC)cc3C(=O)[C@H]2OC(=O)NCCc2ccc(OC)c(OC)c2)c1	x	-11%
Cc1cc(C)c2c(-c3ccc(-c4ccc(C(F)(F)F)cc4)cc3)cc(=O)oc2c1	x	6%
O=C(Nc1ccc2oc(=O)ccc2c1)c1cc2ccccc2o1	29	12%
COC(=O)[C@H](Cc1ccccc1)NC(=O)O[C@@H]1C(=O)c2ccc(OC)cc2O[C@H]1c1cccc(C(F)(F)F)c1	x	2%
O=C1C2=C(S[C@@H]3O[C@H](CO)[C@@H](O)[C@H](O)[C@H]3O2)C(=O)c2ccccc21	x	11%
Cc1nc2ccccc2nc1SCC(=O)N1CCC(C)CC1	u	13µM*
O=c1c2cccnc2[nH]c(=S)n1Cc1ccccc1	5	10µM*
CC1CCCN(C(=O)CSc2nc3ncccc3[nH]2)C1 (centres undefined)	x	-1%
N#Cc1sc2nc(-c3ccccc3)cc(C(F)(F)F)c2c1N	x	-13%
CN(C)C1C(=O)C(C(N)=O)=C(O)[C@@]2(O)C(=O)C3=C(O)c4c(O)ccc(Cl)c4[C@@H](O)C3C[C@@H]12 (some centres undefined)	x	10µM*
Cc1cc(=O)oc2cc(NC(=O)c3cc4ccccc4o3)ccc12	-2	2µM*
O=c1c2nccnc2[nH]c(=S)n1Cc1ccccc1	x	-4%
Cc1ccc(S(=O)(=O)O[C@H]2CC(C(C)(C)C)CC[C@@H]2c2ccccc2)cc1 (some centres undefined)	x	-4%
COc1cc2ccccc2cc1C(=O)Nc1ccc2oc(-c3ccc(F)cc3)nc2c1	-9	x
CN(C)CCN1C(=O)C(O)=C(C(=O)c2cc3ccccc3o2)C1c1cccc(Br)c1 (centres undefined)	u	11µM*
Cc1cc(N2C(=O)C(O)=C(C(=O)c3ccc(C)o3)C2c2cccs2)no1 (centres undefined)	u	10µM*
O=c1c(-c2ccc(F)cc2)nc2cnc(N3CCNCC3)nc2n1-c1ccccc1	x	0%
CC[C@@H]1CN2CCc3cc(OC)c(OC)cc3[C@H]2C[C@@H]1C[C@@H]1NCCc2cc(OC)c(OC)cc21	3	x
C=C1c2c(Cl)ccc(O)c2C(O)=C2C(=O)[C@@]3(O)C(O)=C(C(N)=O)C(=O)[C@@H](N(C)C)[C@@H]3[C@@H](O)[C@H]12	1[20.6 µM]	-8%
O=C(c1cc2c(s1)-c1ccccc1OC2)N1CCN(c2ccccc2)CC1	u	7.9µM*
SMILES	IMPase inh	IMPase Li cell
COC(=O)c1cc2c(C)cc3ccc(C)cn3c-2c1C(=O)OC	-26	10µM*
O=[N+]([O-])c1cccc(C(F)(F)F)c1	x	-1%
C/C=C(\C)C(=O)O[C@H]1C[C@@]2(C)CCC(C(C)C)C2(O)CC[C@@]1(C)O (some centres undefined)	x	11%
CC(C)C[C@H](NC(=O)[C@H](Cc1ccccc1)NC(=O)CNC(=O)CNC(=O)[C@@H](N)Cc1ccc(O)cc1)C(=O)N[C@@H](CCCN=C(N)N)C(=O)N[C@@H](CCCN=C(N)N)C(=O)N[C@@H](CCC(N)=O)C(=O)N[C@@H](Cc1ccccc1)C(=O)N[C@@H](CCCCN)C(=O)N[C@H](C(=O)N[C@H](C(=O)N[C@H](C(=O)O)[C@@H](C)O)C(C)C)C(C)C	x	16%
Cc1cc2c(C)ccc(C)c2nc1SCC(=O)c1cccs1	u	28%[38.3 µM]
Cc1noc(C)c1S(=O)(=O)N1CCc2nc(-c3ccccc3)c3c(c2C1)CO[C@@H](C)C3	x	7%
COc1ccc(-c2noc(CCC(=O)Nc3ccc(C(F)(F)F)cc3)n2)cc1	-4	x
Nc1nc2c([nH]c(=S)n2C2OC(CO)C(O)C2O)c(=O)[nH]1 (centres undefined)	x	18%
COCCn1c(=NC(=O)c2cc(-c3cccs3)nc3ccccc23)sc2cc(S(N)(=O)=O)ccc21	x	-8%
N#Cc1sc2nc(-c3cccs3)cc(-c3ccccc3)c2c1N	-25	10µM*
Cn1c(=S)[nH]c2c(c1=O)C(C)(C)Cc1ccccc1-2	x	1.4µM*
CCc1cccc(C)c1NC(=O)c1cc2ccccc2o1	8	x
COc1ccc(CNC(=O)COC(=O)c2cc(-c3ccc(Cl)s3)nc3ccccc23)cc1	-4	10µM*
Fc1ccc([C@@H]2Nc3ccccc3[C@@H]3C=CC[C@@H]32)cc1	5	x
Cc1sc(NC(=S)NC(=O)c2ccco2)c(C(N)=O)c1C	x	-17%
CCN(CC)c1nc(-c2ccccc2Cl)c2cc(Br)ccc2n1	-16	x
COC(=O)Cn1c(=NC(=O)c2ccc(OC)c(OC)c2)sc2cc(OC)ccc21	x	8.9µM*
